# Experimental data reported in PubChem BioAssay (EPA / NIEHS).
# Activity calls are given as the source filed them. How the source made its calls: active means hit-call score of the fitted dose curve at least 0.9, where 1 is the maximum; inactive means score below 0.9.
# How the values were obtained:
# Conditions in all cases: mRNA level, 48 h; actives raise or lower the signal
# [1] = read-out: Glutamate-cysteine ligase catalytic (GCLC), GCLC (gene 2729); assay: LTEA_HepaRG_GCLC: Life Technologies and Expression Analysis (LTEA) Assay for Glutamate-cysteine ligase catalytic (GCLC) using HepaRG (AID 2283498)
# Outline: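 HepaRG, 48 h exposure, 8-pt half-log series from 100 uM, 0.5% DMSO vehicle; TaqMan qRT-PCR for GCLC mRNA, housekeeping-normalized; bidirectional curve fit vs DMSO baseline.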
# [2] = read-out: growth arrest and DNA damage 45 (GADD45G), GADD45G (gene 10912); assay: LTEA_HepaRG_GADD45G: Life Technologies and Expression Analysis (LTEA) Assay for growth arrest and DNA damage 45 (GADD45G) using HepaRG (AID 2283499)
# Outline: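 Human hepatic HepaRG line treated 48 h with chemicals (eight concentrations, half-log steps from 100 uM); transcript induction or repression of GADD45G scored by qRT-PCR versus DMSO vehicle.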
# [3] = read-out: Glutamate-cysteine ligase regulatory (GCLM), GCLM (gene 2730); assay: LTEA_HepaRG_GCLM: Life Technologies and Expression Analysis (LTEA) Assay for Glutamate-cysteine ligase regulatory (GCLM) using HepaRG (AID 2283500)
# Outline: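 HepaRG, 48 h dosing, 100 uM top, half-log x8, 0.5% DMSO vehicle. Readout: GCLM mRNA by TaqMan qRT-PCR, housekeeping-normalized (ACTB/GAPDH/POLR2A). Curves fit bidirectionally vs DMSO baseline.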
# [4] = read-out: Glutathione S-transferase M3 (GSTM3), GSTM3 (gene 2947); assay: LTEA_HepaRG_GSTM3: Life Technologies and Expression Analysis (LTEA) Assay for Glutathione S-transferase M3 (GSTM3) using HepaRG (AID 2283501)
# Outline: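 Changes in GSTM3 expression, an oxidative-stress marker, were scored by bidirectional curve fitting against 0.5% DMSO vehicle. Human HepaRG cultures received chemicals for 48 h in duplicate, highest concentration 100 uM with half-log dilutions.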
# [5] = read-out: Heat shock 70 kDa protein 1 (HSPA1A), gene 3303; assay: LTEA_HepaRG_HSPA1A: Life Technologies and Expression Analysis (LTEA) Assay for Heat shock 70 kDa protein 1 (HSPA1A) using HepaRG (AID 2283502)
# Outline: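 HepaRG, 48 h exposure, 8-pt half-log CRC from 100 uM in 0.5% DMSO, duplicates. Readout: TaqMan qRT-PCR of HSPA1A mRNA, housekeeping-normalized (ACTB/GAPDH/POLR2A). Bidirectional fit vs 0.5% DMSO baseline.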
# [6] = read-out: Hypoxia-inducible factor 1-alpha (Homo sapiens) (UniProt Q16665); assay: LTEA_HepaRG_HIF1A: Life Technologies and Expression Analysis (LTEA) Assay for Hypoxia-inducible factor 1 (HIF1A) Trancription factor using HepaRG (AID 2283503)
# Outline: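 Gain- or loss-of-signal HIF1A mRNA changes are fitted against a DMSO baseline. HepaRG cultures receive eight concentrations, highest 100 uM, for 48 h in serum-free induction medium with 0.5% DMSO.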
# [7] = read-out: 3-Hydroxy-3-Methylglutaryl-CoA Synthase 2 (HMGCS2), HMGCS2 (gene 3158); assay: LTEA_HepaRG_HMGCS2: Life Technologies and Expression Analysis (LTEA) Assay for 3-Hydroxy-3-Methylglutaryl-CoA Synthase 2 (HMGCS2) using HepaRG (AID 2283504)
# Outline: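 Expression of HMGCS2 in human HepaRG liver cells is measured by qRT-PCR 48 h after dosing (highest 100 uM, half-log series, 0.5% DMSO). Values come from bidirectional concentration-response fitting with DMSO as baseline.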
# HGF (gene 3082) = assay: LTEA_HepaRG_HGF: Life Technologies and Expression Analysis (LTEA) Assay for Hepatocyte Growth Facto (HGF) using HepaRG (AID 2283505)
# Outline: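 Gain or loss of HGF mRNA in human HepaRG liver cells after 48 h chemical exposure; eight concentrations up to 100 uM with 0.5% DMSO vehicle, quantified by TaqMan qRT-PCR.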
# [8] = read-out: Insulin Like Growth Factor 1 (IGF1), IGF1 (gene 3479); assay: LTEA_HepaRG_IGF1: Life Technologies and Expression Analysis (LTEA) Assay for Insulin Like Growth Factor 1 (IGF1) using HepaRG (AID 2283506)
# Outline: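 qRT-PCR readout of IGF1 mRNA, normalized to three housekeeping genes, after 48 h chemical exposure of HepaRG cells. Concentrations: 8-point half-log series, top 100 uM, 0.5% DMSO vehicle. Gain or loss fitted against DMSO baseline.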
# [9] = read-out: Intercellular Adhesion Molecule 1 (ICAM1), ICAM1 (gene 3383); assay: LTEA_HepaRG_ICAM1: Life Technologies and Expression Analysis (LTEA) Assay for Intercellular Adhesion Molecule 1 (ICAM1) using HepaRG (AID 2283507)
# Outline: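 Gain or loss of transcript in HepaRG hepatic cells is quantified by qRT-PCR after 48 h chemical exposure (up to 100 uM, half-log steps), with DMSO as baseline.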
# [10] = read-out: Insulin-like growth factor-binding protein 1 (IGFBP1), IGFBP1 (gene 3484); assay: LTEA_HepaRG_IGFBP1: Life Technologies and Expression Analysis (LTEA) Assay for Insulin-like growth factor-binding protein 1 (IGFBP1) using HepaRG (AID 2283508)
# Outline: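 mRNA induction or loss was quantified by qRT-PCR after 48 h chemical exposure of human HepaRG cells, with 0.5% DMSO as vehicle and baseline. Concentration-response over eight points up to 100 uM.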
# [11] = read-out: Interleukin 6 (IL6), IL6 (gene 3569); assay: LTEA_HepaRG_IL6: Life Technologies and Expression Analysis (LTEA) Assay for Interleukin 6 (IL6) using HepaRG (AID 2283509)
# Outline: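 qRT-PCR read-out of IL6 transcript, normalized to three housekeeping genes, after 48 h chemical exposure of HepaRG cells; 8-point half-log series, top 100 uM, 0.5% DMSO vehicle. Bidirectional curve fitting against DMSO baseline.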
# [12] = read-out: Interleukin 6 Receptor (IL6R), IL6R (gene 3570); assay: LTEA_HepaRG_IL6R: Life Technologies and Expression Analysis (LTEA) Assay for Interleukin 6 Receptor (IL6R) using HepaRG (AID 2283510)
# Outline: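 HepaRG, 48 h exposure, 8-pt half-log series, top 100 uM, 0.5% DMSO vehicle, duplicates. Read-out: TaqMan qRT-PCR of IL6R transcript, housekeeping-gene normalized. Gain or loss fitted relative to DMSO baseline.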
# [13] = read-out: Potassium channel subfamily K member 1 (KCNK1), KCNK1 (gene 3775); assay: LTEA_HepaRG_KCNK1: Life Technologies and Expression Analysis (LTEA) Assay for Potassium channel subfamily K member 1 (KCNK1) using HepaRG (AID 2283511)
# Outline: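 HepaRG, 48 h exposure, 8-pt half-log series top 100 uM, 0.5% DMSO vehicle, duplicates. Readout: KCNK1 transcript by qRT-PCR (Fluidigm array), housekeeping-normalized; bidirectional curve fit relative to DMSO baseline.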
# [14] = read-out: Keratin 19 (KRT19), KRT19 (gene 3880); assay: LTEA_HepaRG_KRT19: Life Technologies and Expression Analysis (LTEA) Assay for Keratin 19 (KRT19) using HepaRG (AID 2283512)
# Outline: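 Gene-expression endpoint in the human liver line HepaRG after 48 h exposure to up to 100 uM test chemical with 0.5% DMSO vehicle; KRT19 mRNA by qRT-PCR, analyzed bidirectionally versus DMSO.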
# [15] = read-out: JUN Transcription Factor, JUN (gene 3725); assay: LTEA_HepaRG_JUN: Life Technologies and Expression Analysis (LTEA) Assay for JUN Transcription Factor using HepaRG (AID 2283513)
# Outline: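 HepaRG, 48 h exposure, 8-pt half-log series top 100 uM, 0.5% DMSO, duplicate. JUN mRNA by qRT-PCR (Fluidigm), housekeeping-normalized (ACTB/GAPDH/POLR2A); bidirectional curve fit vs DMSO baseline.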
# [16] = read-out: Lipase C (LIPC), LIPC (gene 3990); assay: LTEA_HepaRG_LIPC: Life Technologies and Expression Analysis (LTEA) Assay for Lipase C (LIPC) using HepaRG (AID 2283514)
# Outline: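 HepaRG, 48 h exposure, 8-pt half-log series from 100 uM in 0.5% DMSO, duplicates. Readout: LIPC mRNA by Fluidigm qRT-PCR, housekeeping-normalized (ACTB/GAPDH/POLR2A). Gain or loss fitted bidirectionally against DMSO baseline.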
# [17] = read-out: Lipoprotein lipase (LPL), LPL (gene 4023); assay: LTEA_HepaRG_LPL: Life Technologies and Expression Analysis (LTEA) Assay for Lipoprotein lipase (LPL) using HepaRG (AID 2283515)
# Outline: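 HepaRG, 48 h exposure, 8-pt half-log dilutions from 100 uM, 0.5% DMSO vehicle, duplicates; qRT-PCR (Fluidigm array) of LPL mRNA vs housekeeping genes; bidirectional curve fit relative to DMSO baseline.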
# [18] = read-out: Cytochrome P450 7A1 (Homo sapiens) (UniProt P22680); assay: LTEA_HepaRG_CYP7A1: Life Technologies and Expression Analysis (LTEA) Assay for Cytochrome P450 7A1 (CYP7A1) using HepaRG (AID 2283496)
# Outline: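 Using 0.5% DMSO as vehicle and baseline, chemicals were tested in duplicate over an 8-point range from 100 uM on HepaRG cells for 48 h; qRT-PCR signals were normalised to ACTB, GAPDH and POLR2A.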
# Hypoxia-inducible factor 1-alpha (Homo sapiens), sequence (Q16665 whole entry, looked up): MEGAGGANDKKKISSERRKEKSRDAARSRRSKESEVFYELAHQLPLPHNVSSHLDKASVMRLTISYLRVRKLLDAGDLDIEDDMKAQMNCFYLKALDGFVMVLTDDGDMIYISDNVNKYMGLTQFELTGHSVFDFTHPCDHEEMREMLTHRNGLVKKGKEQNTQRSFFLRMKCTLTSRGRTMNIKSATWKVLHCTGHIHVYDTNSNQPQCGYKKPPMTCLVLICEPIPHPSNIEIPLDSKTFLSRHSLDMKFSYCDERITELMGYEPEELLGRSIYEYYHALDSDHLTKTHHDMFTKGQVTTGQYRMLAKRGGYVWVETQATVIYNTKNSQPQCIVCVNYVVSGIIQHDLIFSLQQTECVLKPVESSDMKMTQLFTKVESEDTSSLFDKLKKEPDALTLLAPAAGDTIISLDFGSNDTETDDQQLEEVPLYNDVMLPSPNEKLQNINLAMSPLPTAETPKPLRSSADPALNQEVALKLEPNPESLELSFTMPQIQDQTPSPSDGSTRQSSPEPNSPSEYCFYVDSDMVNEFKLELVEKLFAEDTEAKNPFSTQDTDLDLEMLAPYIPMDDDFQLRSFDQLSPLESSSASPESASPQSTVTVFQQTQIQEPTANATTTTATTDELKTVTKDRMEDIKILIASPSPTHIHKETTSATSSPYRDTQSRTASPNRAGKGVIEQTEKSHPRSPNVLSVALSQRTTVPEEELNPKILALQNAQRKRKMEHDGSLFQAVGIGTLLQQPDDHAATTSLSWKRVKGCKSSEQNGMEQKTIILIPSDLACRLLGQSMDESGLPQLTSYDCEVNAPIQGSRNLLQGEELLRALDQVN
smiles,measurement,setting,value
c1ccc(-c2ccccc2)cc1,outcome,[1],inactive
same,outcome,[2],inactive
same,outcome,[3],inactive
same,outcome,[4],inactive
same,outcome,[5],inactive
same,outcome,[6],inactive
same,outcome,[7],inactive
same,outcome,HGF (gene 3082),inactive
same,outcome,[8],inactive
same,outcome,[9],inactive
same,outcome,[10],inactive
same,outcome,[11],inactive
same,outcome,[12],inactive
same,outcome,[13],inactive
same,outcome,[14],inactive
same,outcome,[15],inactive
same,outcome,[16],inactive
same,outcome,[17],inactive
O=S(=O)(O)C(F)(F)C(F)(F)C(F)(F)C(F)(F)F,outcome,[18],inactive
same,outcome,[1],inactive
same,outcome,[2],inactive
same,outcome,[3],inactive
same,outcome,[4],inactive
same,outcome,[6],inactive
same,outcome,HGF (gene 3082),inactive
same,outcome,[8],inactive
same,outcome,[9],inactive
same,outcome,[10],inactive
same,outcome,[11],inactive
same,outcome,[12],inactive
same,outcome,[13],inactive
same,outcome,[14],inactive
same,outcome,[15],inactive
same,outcome,[17],inactive
Cc1ccccc1O,outcome,[18],inactive
same,outcome,[1],inactive
same,outcome,[2],inactive
same,outcome,[3],inactive
same,outcome,[4],inactive
same,outcome,[6],inactive
same,outcome,[7],inactive
same,outcome,HGF (gene 3082),inactive
same,outcome,[8],inactive
same,outcome,[9],inactive
same,outcome,[10],inactive
same,outcome,[11],inactive
same,outcome,[12],inactive
same,outcome,[13],inactive
same,outcome,[14],inactive
same,outcome,[15],inactive
same,outcome,[17],inactive
Oc1ccc(Cl)cc1Cl,outcome,[18],inactive
same,outcome,[1],inactive
same,outcome,[2],inactive
same,outcome,[3],inactive
same,outcome,[4],inactive
same,outcome,[6],inactive
same,outcome,HGF (gene 3082),inactive
same,outcome,[9],inactive
same,outcome,[10],inactive
same,outcome,[11],inactive
same,outcome,[12],inactive
same,outcome,[13],inactive
same,outcome,[14],inactive
same,outcome,[15],inactive
same,outcome,[16],inactive
same,outcome,[17],inactive
CCCCCCCCCc1ccc(O)cc1,outcome,[18],inactive
same,outcome,[1],inactive
same,outcome,[2],inactive
same,outcome,[3],inactive
same,outcome,[4],inactive
same,outcome,[6],inactive
same,AC50,[7],50 µM (active)
same,outcome,HGF (gene 3082),inactive
same,outcome,[9],inactive
same,outcome,[10],inactive
same,outcome,[11],inactive
same,outcome,[12],inactive
same,outcome,[13],inactive
same,outcome,[14],inactive
same,outcome,[15],inactive
same,outcome,[17],inactive
C1CC2OC2CC1C1CO1 (stereo not given),outcome,[18],inactive
same,outcome,[1],inactive
same,outcome,[2],inactive
same,outcome,[3],inactive
same,outcome,[4],inactive
same,outcome,[6],inactive
same,outcome,HGF (gene 3082),inactive
same,outcome,[8],inactive
same,outcome,[9],inactive
same,outcome,[10],inactive
same,outcome,[11],inactive
same,outcome,[12],inactive
same,outcome,[13],inactive
same,outcome,[14],inactive
same,outcome,[15],inactive
same,outcome,[17],inactive
CCCCCCCCCC[N+](C)(C)CCCCCCCCCC,outcome,[18],inactive
same,AC50,[1],83.7 µM (active)
same,AC50,[2],83.7 µM (active)
same,outcome,[3],inactive
same,outcome,[4],inactive
same,outcome,[5],inactive
same,AC50,[6],82.7 µM (active)
same,AC50,HGF (gene 3082),50 µM (active)
same,AC50,[9],94.5 µM (active)
same,AC50,[10],81.6 µM (active)
same,AC50,[11],78.3 µM (active)
same,outcome,[12],inactive
same,outcome,[14],inactive
same,AC50,[15],90.5 µM (active)
same,outcome,[16],inactive
same,AC50,[17],88.7 µM (active)
